# High-throughput results: PubChem, National Center for Advancing Translational Sciences (NCATS)
# EPAC1 agonist = activates human EPAC1 exchange factor. O95398. EPAC1 agonist qHTS, biochemical assay; response scale: 100% = response to 6.5 mM cAMP. Potency, µM (series often up to 154 µM), without a hit: at the top dose activation, hits mostly activators. 360,000 compounds, 0.073% hits; note: nearly all actives have a fitted effect of over 60% in size
#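 Nucleotide exchange assay: 100 nM EPAC1 with 250 nM Rap1B loaded with BODIPY-GDP and 50 uM GDP, room temperature. Fluorescence (480/540 nm) read every 5 min for 30 min; signal change normalized to 6.5 mM cAMP as full agonist.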
# Rango complex inh = inhibitors of Rango-importin beta complex formation | AID 540263 | Potency, µM (highest dose often 92.2 µM), for inactives: at the highest dose inhibition of complex formation | 340,000 compounds, 0.031% hits | Rango CFP/YFP FRET sensor + importin beta, 45 min; calls by dose curve;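 note: 0% = DMSO wells and 100% = buffer wells lacking importin beta; nearly all actives have a fitted effect of over 15% in size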
# Target sequence (Q14974 whole entry, looked up): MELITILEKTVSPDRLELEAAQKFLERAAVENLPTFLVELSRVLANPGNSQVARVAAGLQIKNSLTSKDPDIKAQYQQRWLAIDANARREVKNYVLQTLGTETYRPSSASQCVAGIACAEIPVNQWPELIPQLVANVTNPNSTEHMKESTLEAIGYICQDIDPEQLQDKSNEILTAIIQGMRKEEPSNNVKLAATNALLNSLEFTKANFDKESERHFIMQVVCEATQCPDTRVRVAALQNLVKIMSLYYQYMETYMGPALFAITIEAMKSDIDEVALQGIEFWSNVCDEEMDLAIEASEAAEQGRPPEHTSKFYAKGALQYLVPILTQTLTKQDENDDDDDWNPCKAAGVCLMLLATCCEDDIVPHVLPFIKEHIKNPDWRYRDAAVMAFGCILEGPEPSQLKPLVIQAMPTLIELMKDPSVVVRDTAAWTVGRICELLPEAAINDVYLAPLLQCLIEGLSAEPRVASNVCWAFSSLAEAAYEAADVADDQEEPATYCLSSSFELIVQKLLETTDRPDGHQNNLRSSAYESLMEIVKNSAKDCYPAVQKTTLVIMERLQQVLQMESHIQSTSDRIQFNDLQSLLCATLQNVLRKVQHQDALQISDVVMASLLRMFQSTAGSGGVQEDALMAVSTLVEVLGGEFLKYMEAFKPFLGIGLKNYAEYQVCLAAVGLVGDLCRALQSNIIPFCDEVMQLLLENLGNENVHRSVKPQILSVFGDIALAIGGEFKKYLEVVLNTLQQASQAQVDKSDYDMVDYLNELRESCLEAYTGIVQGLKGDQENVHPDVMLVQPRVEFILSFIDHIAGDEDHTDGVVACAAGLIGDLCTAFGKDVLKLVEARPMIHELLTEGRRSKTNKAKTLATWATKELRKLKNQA
#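 Inhibition scored from the CFP 486 nm/YFP 530 nm FRET ratio 45 min after adding 0.125 microM importin beta to 50 nM Rango biosensor preincubated 5 min with compound (room temperature, PBS with DTT, Tween-20, BSA). No-importin wells as positive control.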
# EPAC2 antag = antagonists of human EPAC2; Q8WZA2; EPAC2 GEF exchange of Rap1B-BODIPY-GDP, fluorescence; Potency, µM (titrated, usually from 114 µM), inactives show at the top dose activity, negative = inhibition, actives largely listed as inhibitors; 360,000 compounds, 0.18% hits; note: % is set by controls: 0 for no effect and ±100 for the full control effect; nearly all actives have a fitted effect of over 45% in size
# EPAC2 agonist = activates human EPAC2 exchange factor; EPAC2 activation, biochemical qHTS; response scale: 100% = 6.5 mM cAMP response; AID 720711; 360,000 compounds, 0.079% hits; Potency, µM (doses to about 154 µM), for inactives: top-dose activation, most hits filed as activators; Q8WZA2; note: nearly all actives have a fitted effect of over 50% in size
#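 qHTS, titration series. 100 nM EPAC2 / 250 nM Rap1B-BODIPY-GDP / 50 uM GDP; RT; ex 480/em 540 nm, 5-min reads to 30 min. Norm. to 6.5 mM cAMP = activation.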
# Rango release inh = inhibitors of RanGTP-induced Rango-importin beta complex dissociation. 340,000 compounds, 0.071% hits. Potency, µM (highest dose often 46.1 µM), for inactives: at the highest dose activity change, negative = inhibition. Biochemical FRET Rango-importin beta, RanGTP-induced dissociation. O95149+P62826; calls by dose curve; note: % of control where 0% means no effect; nearly all actives have a fitted effect of over 45% in size
#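 Quantitative HTS using a FRET biosensor: 0.1 uM Rango, 0.25 uM importin beta, 0.6 uM Ran, 2 mM GTP, 0.2 uM RCC1 final, PBS with DTT, Tween-20 and BSA. Post-read taken 45 min after Ran addition.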
# EPAC1 antagonist = blocks human EPAC1 exchange factor; EPAC1 GEF assay, Rap1b-BODIPY-GDP exchange fluorescence; AID 720709; O95398; Potency, µM (highest dose often 115 µM), for inactives: at the top dose activity change, negative = inhibition, actives largely listed as inhibitors; 360,000 compounds, 0.14% hits;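 note: plate controls were vehicle for no effect and positive control for full effect; nearly all actives have a fitted effect of over 50% in size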
# * hit, by the source's call; i = inactive; ? = inconclusive; nt = no result given; [ ] = dose if it differs, or a comment. Shown are actives, neighbours in structure and some others; about 0.43% of the full set was active somewhere. Unless noted, calls come from the whole dose curve; as a rule, active = well fitted curve in the direction sought with a large enough effect; inconclusive = small, poorly fitted or top-dose-only effect, or another doubt; inactive = no such curve, though single readings can be large; an effect the other way counts as inactive or inconclusive. Potency is the fitted concentration of half-maximal effect.
SMILES,EPAC1 agonist,Rango complex inh,EPAC2 antag,EPAC2 agonist,Rango release inh,EPAC1 antagonist
COc1ccc(/C=C2\SC(=S)N(NS(=O)(=O)c3ccc(C)cc3)C2=O)c(OC)c1,-1%,-4%,-13%,-18%,-3%,?
COc1ccccc1Cn1c(=O)oc2ccc(C)cc21,-7%,-2%,28µM*,6%,-1%,-14%
CCc1nnc(NS(=O)(=O)c2ccc(NCc3cc(Cl)cc(Cl)c3O)cc2)s1,-26%,-6%,18µM*,2%,-2%,-22%
COc1ccc(/C=C2/C(=O)N(CC3CCCO3)C(=S)N2C)c(OC)c1 (stereo not given),-285%,?,451%,i,?,50µM*
Nc1nc(Br)c2c(F)cccc2c1-c1ccc(Cl)cc1,10%,0%,-19%,12%,4%,-2%
COC(=O)c1c(C)cc(O)cc1O,-14%,-2%,-2%,4%,3%,-14%
O=C(c1ccncc1)N1N=C2CCCCCC2C1(O)C(F)(F)F (stereo not given),11%,5%,-5%,9%,4%,13%
NNC(=O)c1ccc(CN2C(=O)c3cccc4cccc2c34)cc1,7%,?,-5%,8%,18µM*,-16%
Cc1cc(OC(=O)c2c(C)cc(OC(=O)c3c(C)cc(O)cc3O)cc2O)cc(O)c1C(=O)O,-6%,1%,-3%,2%,5%,56µM*
CN(C)CCNc1oc(COc2ccc(Cl)cc2Cl)nc1C#N,9%,?,-3%,4%,16µM*,6%
COc1cc(/C=C2/C(=O)NN(c3ccc(Cl)c(Cl)c3)C2=O)cc([N+](=O)[O-])c1O,0%,-3%,-26%,-4%,1%,?
Nc1nc(Br)c2ccccc2c1-c1ccccc1,9%,?,-15%,26%,13µM*,1%
COc1ccccc1/C=C1\NC(=S)N(CC2CCCO2)C1=O (stereo not given),9%,4%,-1%,11%,?,-17%
COc1ccc(CCn2c(-c3cc([N+](=O)[O-])cc([N+](=O)[O-])c3)nc3nc4ccccc4nc32)cc1OC,9%,?,-6%,4%,?,6%
CCOC(=O)CC1=C(C(=O)OCC)C(c2cc(OC)c(OC)cc2OC)C(C#N)=C(N)O1 (stereo not given),6%,?,-1%,-3%,15µM*,3%
Cc1cc2nc3c(=O)n(C4CCCCC4)c(=O)[nH]c3nc2cc1N,112µM*,?,40%,?,?,237%
CC(=O)[C@@]1(O)Cc2c(O)c3c(c(O)c2[C@H](O[C@H]2C[C@H](N)[C@H](O)[C@H](C)O2)C1)C(=O)c1ccccc1C3=O,28µM*,nt,178%,?,nt,143%
COc1ccc(OC)c(/C=C2\SC(=S)N(NS(=O)(=O)c3ccc(C)cc3)C2=O)c1,9%,11%,?,9%,-11%,56µM*
N#CC(C(=O)NCCc1ccccc1)c1nc2ccccc2nc1N1CCCCC1 (stereo not given),-1%,-2%,-17%,14%,16%,-15%
CCCCc1c(C(=O)O)cc(OC)cc1C(=O)O,6%,0%,8%,-1%,0%,10%
CCc1cc2c(SCC(=O)NC(=O)c3cccn3C)ncnc2s1,-17%,1%,-1%,-8%,-23%,-17%
Cc1ccc([C@@H]2CC=C(C(=O)O)[C@H](c3ccc(C(C)(C)C)cc3)N2S(=O)(=O)c2ccc(C)cc2)cc1,-24%,-1%,?,-14%,19%,28µM*
COc1ccccc1NC(=O)c1c(NC(=O)c2ccco2)sc2c1CCC2,-8%,?,3%,6%,21µM*,-2%
C/C(=C\C(=O)c1ccccc1)Nc1ccc(O)cc1,21%,?,3%,3%,-11%,71µM*
CCOc1ccc(NC(=S)N2CCN(CCN3C(=O)c4cccc5cccc(c45)C3=O)CC2)cc1,-2%,-2%,0%,-7%,0%,8%
Cc1ccc(C(=O)NNC2=NC(C)(C)Cc3ccccc32)cc1,5%,2%,3%,1%,16%,?
